According to PubChem BioAssay AID1159580 (chemical genetic matrix, 2015):
The campaign covered roughly 5,500 compounds. About 2,000 (36%) were called active. Inconclusive results (about 18%) are left out. Cut-off read from the data, not from the text of the source: active = normalized growth mostly below about 0.91 (no sharp cut-off); inconclusive = no clear call, values can overlap the other calls; inactive = mostly above about 0.92. The list shows a part of the results.

Assay: chemical genetic growth profiling, strain panel (AID 1159580);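 note: tested at 20 µM; growth read once vehicle control cultures reached saturation at 30 °C; 1 = growth at the plate median or of vehicle wells; lower values mean less growth of the strain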
Settings: growth OD

Measured: normalized growth

CC1(C)C2CC(=O)[C@]3(C)C(CC[C@@]4(C)[C@H](c5ccoc5)OC(=O)[C@H]5O[C@]543)[C@@]2(C)C=C[C@@H]1O (some centres not stated)
inactive: S. cerevisiae deletion strains, locus YBR021W, strain FUR4, active compounds read low 0.944 | S. cerevisiae deletion strains, locus YBR229C, strain ROT2, active compounds read low 1.02 | S. cerevisiae deletion strains, locus YCL029C, strain bik1, active compounds read low 1 | S. cerevisiae deletion strains, locus YDL035C, strain GPR1, active compounds read low 1.02 | S. cerevisiae deletion strains, locus YDL074C, strain BRE1, active compounds read low 1.01 | S. cerevisiae deletion strains, locus YDL101C, strain DUN1, active compounds read low 0.994 | S. cerevisiae deletion strains, locus YDL134C, strain PPH21, active compounds read low 0.982 | S. cerevisiae deletion strains, locus YDL185W, strain tfp1, active compounds read low 1.01 | S. cerevisiae deletion strains, locus YDL192W, strain arf1, active compounds read low 1.01 | S. cerevisiae deletion strains, locus YDR101C, strain arx1, active compounds read low 0.993 | S. cerevisiae deletion strains, locus YDR150W, strain NUM1, active compounds read low 1.01 | S. cerevisiae deletion strains, locus YDR162C, strain NBP2, active compounds read low 1.01 | S. cerevisiae deletion strains, locus YDR318W, strain mcm21, active compounds read low 0.99 | S. cerevisiae deletion strains, locus YDR388W, active compounds read low 1.01 | S. cerevisiae deletion strains, locus YDR502C, strain sam2, active compounds read low 0.967 | S. cerevisiae deletion strains, locus YEL061C, strain CIN8, active compounds read low 1.01 | S. cerevisiae deletion strains, locus YER110C, active compounds read low 0.986 | S. cerevisiae deletion strains, locus YER155C, strain BEM2, active compounds read low 1.01 | S. cerevisiae deletion strains, locus YER167W, strain BCK2, active compounds read low 1.02 | S. cerevisiae deletion strains, locus YGL078C, strain dbp3, active compounds read low 0.981 | S. cerevisiae deletion strains, locus YGL086W, strain mad1, active compounds read low 0.989 | S. cerevisiae deletion strains, locus YGL248W, strain PDE1, active compounds read low 0.998 | S. cerevisiae deletion strains, locus YGR135W, strain pre9, active compounds read low 0.931 | S. cerevisiae deletion strains, locus YGR252W, strain gcn5, active compounds read low 0.844 | S. cerevisiae deletion strains, locus YHR030C, strain SLT2, active compounds read low 1.02 | S. cerevisiae deletion strains, locus YHR079C, strain IRE1 (second series), active compounds read low 0.99 | S. cerevisiae deletion strains, locus YHR094C, strain hxt1, active compounds read low 0.999 | S. cerevisiae deletion strains, locus YHR129C, strain ARP1, active compounds read low 1.01 | S. cerevisiae deletion strains, locus YHR200W, strain rpn10, active compounds read low 0.975 | S. cerevisiae deletion strains, locus YIL066C, strain RNR3, active compounds read low 1.04 | S. cerevisiae deletion strains, locus YIL073C, strain SPO22, active compounds read low 1.02 | S. cerevisiae deletion strains, locus YIL125W, strain kgd1, active compounds read low 0.995 | S. cerevisiae deletion strains, locus YIR030C, strain dcg1, active compounds read low 0.996 | S. cerevisiae deletion strains, locus YJL095W, strain BCK1, active compounds read low 1 | S. cerevisiae deletion strains, locus YJL134W, strain LCB3, active compounds read low 1.01 | S. cerevisiae deletion strains, locus YJL168C, strain set2, active compounds read low 0.993 | S. cerevisiae deletion strains, locus YJL187C, strain SWE1 (second series), active compounds read low 0.981 | S. cerevisiae deletion strains, locus YJR043C, strain POL32, active compounds read low 1.03 | S. cerevisiae deletion strains, locus YKL009W, strain mrt4, active compounds read low 0.988 | S. cerevisiae deletion strains, locus YKL068W, active compounds read low 1.01 | S. cerevisiae deletion strains, locus YKL085W, strain MDH1 (second series), active compounds read low 1.01 | S. cerevisiae deletion strains, locus YKL085W, strain MDH1, active compounds read low 1.01 | S. cerevisiae deletion strains, locus YKR001C, strain vps1, active compounds read low 1 | S. cerevisiae deletion strains, locus YLR039C, strain RIC1, active compounds read low 1.18 | S. cerevisiae deletion strains, locus YLR058C, strain SHM2, active compounds read low 0.996 | S. cerevisiae deletion strains, locus YLR102C, strain apc9, active compounds read low 1 | S. cerevisiae deletion strains, locus YLR262C, strain YPT6, active compounds read low 1.16 | S. cerevisiae deletion strains, locus YLR268W, strain sec22, active compounds read low 1 | S. cerevisiae deletion strains, locus YLR330W, strain CHS5, active compounds read low 1 | S. cerevisiae deletion strains, locus YLR371W, strain rom2, active compounds read low 1.01 | S. cerevisiae deletion strains, locus YLR418C, strain cdc73, active compounds read low 0.936 | S. cerevisiae deletion strains, locus YML016C, strain PPZ1, active compounds read low 1.03 | S. cerevisiae deletion strains, locus YML032C, strain rad52, active compounds read low 0.998 | S. cerevisiae deletion strains, locus YML124C, strain tub3, active compounds read low 0.995 | S. cerevisiae deletion strains, locus YMR078C, strain ctf18, active compounds read low 0.998 | S. cerevisiae deletion strains, locus YMR223W, strain ubp8, active compounds read low 0.97 | S. cerevisiae deletion strains, locus YMR263W, strain SAP30, active compounds read low 0.986 | S. cerevisiae deletion strains, locus YMR307W, strain GAS1, active compounds read low 1.1 | S. cerevisiae deletion strains, locus YNL067W, strain RPL9B, active compounds read low 0.97 | S. cerevisiae deletion strains, locus YNL128W, strain TEP1, active compounds read low 1.02 | S. cerevisiae deletion strains, locus YNL233W, strain BNI4, active compounds read low 0.975 | S. cerevisiae deletion strains, locus YNL250W, strain rad50, active compounds read low 0.986 | S. cerevisiae deletion strains, locus YNL271C, strain bni1, active compounds read low 1 | S. cerevisiae deletion strains, locus YNL298W, strain CLA4, active compounds read low 1.01 | S. cerevisiae deletion strains, locus YNL307C, strain MCK1, active compounds read low 1 | S. cerevisiae deletion strains, locus YNL322C, strain KRE1, active compounds read low 1.01 | S. cerevisiae deletion strains, locus YNR052C, strain pop2, active compounds read low 0.967 | S. cerevisiae deletion strains, locus YOL012C, strain htz1 1.21 | S. cerevisiae deletion strains, locus YOL147C, strain pex11, active compounds read low 0.993 | S. cerevisiae deletion strains, locus YOR061W, strain CKA2, active compounds read low 1.02 | S. cerevisiae deletion strains, locus YOR069W, strain VPS5, active compounds read low 1 | S. cerevisiae deletion strains, locus YOR136W, strain idh2, active compounds read low 0.985 | S. cerevisiae deletion strains, locus YOR144C, strain elg1, active compounds read low 1 | S. cerevisiae deletion strains, locus YOR184W, strain ser1, active compounds read low 0.993 | S. cerevisiae deletion strains, locus YOR316C, strain cot1, active compounds read low 1.01 | S. cerevisiae deletion strains, locus YPL241C, strain CIN2, active compounds read low 1.01 | S. cerevisiae deletion strains, locus YPR119W, strain clb2, active compounds read low 0.997 | S. cerevisiae deletion strains, locus YPR141C, strain kar3, active compounds read low 1.01 | S. cerevisiae deletion strains, locus YPR163C, strain tif3, active compounds read low 0.987 | S. cerevisiae deletion strains, locus YPR167C, strain met16, active compounds read low 0.985 | S. cerevisiae deletion strains, strain wtn01, active compounds read low 0.998 | S. cerevisiae strains, strain wild type, active compounds read low 1.01
